The source of these data is PubChem BioAssay (EPA / NIEHS).

Where “and” joins values, the source holds several entries; their conditions need not be identical. Equal values may be shown once. The source holds several records for some structures; these can differ, active in one and inactive in another. Calls of active or inactive are those of the source. Rule for the calls: active = hit-call score of the fitted dose curve at least 0.9, where 1 is the maximum; inactive = score below 0.9.

The test in a line: BSK_LPS_PGE2: BioMAP Diversity Plus: LPS Assay for Prostaglandin E2 (PGE2) Biomarker Activity (AID 2283082). As to conditions: primary human HUVEC with PBMC; actives raise or lower the signal. As to the method: BSK_LPS is a cell-based, multiplexed-readout assay that uses umbilical vein endothelium and peripheral blood mononuclear cells, a human vascular primary cell co-culture, with measurements taken at 24 hours after chemical dosing in a 96-well plate.BSK_LPS_PGE2 is an assay component measured in the BSK_LPS assay. It measures PGE2 antibody related to regulation of gene expression using ELISA technology.Data from the assay component BSK_LPS_PGE2 was analyzed into 1 assay endpoint. This assay endpoint, BSK_LPS_PGE2, was analyzed with bidirectional fitting relative to DMSO as the negative control and baseline of activity. Using a type of binding reporter, gain or loss-of-signal activity can be used to understand changes in the signaling as they relate to the gene PTGER2. Furthermore, this assay endpoint can be referred to as a primary readout, because this assay has produced multiple assay endpoints where this one serves a signaling function. To generalize the intended target to other relatable targets, this assay endpoint is annotated to the gpcr intended target family, where the subfamily is rhodopsin-like receptor.
The levels of cell surface (or secreted, indicated by the prefix "s") biomarker endpoints were measured by ELISA. Overt cytotoxicity to cells in confluent adherent cultures (all systems other than the BT system) was assessed by measuring total protein levels using sulforhodamine B (SRB) staining in parallel cultures at the time of biomarker measurements, indicated as SRB endpoints. For proliferation assays for adherent cell types, individual cell types are cultured at sub-confluence and relative cell numbers quantified by SRB staining at time points optimized for each system (48 h: 3C and CASM3C systems; 72 h: BT and HDF3CGF systems; 96 h: SAg system). SRB was performed by staining cells with 0.1% SRB after fixation with 10% TCA and reading wells at 560 nm.Viability and proliferation of PBMC (T cells) was quantified by Alamar Blue reduction for the SAg and BT systems. For PBMC viability (referred to as PBMC Cytotoxicity within the assay endpoint names), cells were plated (75,000/well in a 96-well plate) and then chemical samples added for 1 h before addition of activators, SEB and TSST-1 (20 ng/mL final concentration each). Cells were incubated for 90 h. Then, Alamar Blue (20 uL/well) (Invitrogen, Cat DAL1100) was added for 6 h, and the plates were read with a fluorescence microplate reader at 546/580 nm (excitation/emission). For PBMC proliferation, cells were plated and activated as above but incubated for only 16 h prior to addition of Alamar Blue. Plates were read after 6 h.
As to `C=C1CC/C=C(\C)CC[C@@H]2[C@@H]1CC2(C)C`, the AC50 is 3.97 µM (active). As to `CCCCN(CCO)CCO`, the result was inactive. For `CC/C(=C(\c1ccccc1)c1ccc(OCCN(C)C)cc1)c1ccccc1`, the outcome was inactive and the AC50 is 33.6 µM (active). As for `C[C@]12CC[C@@H]3c4ccc(O)cc4CC[C@H]3[C@@H]1CC[C@@H]2O`, the outcome was inactive.

Turning to `O=S1(=O)CC(Cl)(Cl)C(Cl)(Cl)C1`, the result was inactive.

As to `CCCCCCCCCCCCS`, the AC50 was 3.97 µM (active).

As to `Nc1ccc(N)c([N+](=O)[O-])c1`, the result was inactive. On to `CC(C)(CO)CO`, for which the result was inactive.

Consider `CCCO[Si](OCCC)(OCCC)OCCC`, for which the outcome was inactive. For the compound `OCC(F)(OC(F)(F)C(F)(OC(F)(F)C(F)(F)C(F)(F)F)C(F)(F)F)C(F)(F)F` (stereo not given), the AC50 is 5.49 µM (active) and 5.04 µM (active). As for `CC(C)(C)c1cccc(O)c1`, the outcome was inactive.

As for `CCOC(=O)C=Cc1ccccc1`, the result was inactive. As for `C=C(C)C(N)=O`, the outcome was inactive. `O=S(=O)(O)C(F)(F)C(F)(F)OC(F)(F)C(F)(F)F`: the result was inactive. Turning to `CCCCCCCC1CCCC1=O` (stereo not given), the outcome was inactive. For the compound `O=C(O)C(F)(F)OC(F)(F)C(F)(F)OC(F)(F)C(F)(F)C(F)(F)C(F)(F)F`, the half-maximal activity concentration (AC50) was 15 µM (active) and 11.1 µM (active). As for `CC(C)Cc1ccc(C(C)C(=O)O)cc1` (stereo not given), the AC50 was 0.897 µM (active). With `c1ccc2c(c1)-c1ccc3ccc4cccc5cc-2c1c3c45`, the outcome was inactive. For the compound `C=C(C)C(=O)OCCC(F)(F)C(F)(F)C(F)(F)C(F)(F)C(F)(F)C(F)(F)C(F)(F)C(F)(F)F`, the outcome was inactive. As for `C#C[C@]1(O)CC[C@H]2[C@@H]3CCc4cc(O)ccc4[C@H]3CC[C@@]21C`, the outcome was inactive. Consider `c1ccc(Sc2ccccc2)cc1`, for which the outcome was inactive. As for `c1ccc(OCCOc2ccccc2)cc1`, the result was inactive. As for `CCn1cc(C(=O)O)c(=O)c2ccc(C)nc21`, the result was inactive.

On to `CCCCOCCOCCO`, for which the outcome was inactive. On to `CC(=O)c1ccc(C)cc1`, for which the outcome was inactive. In the case of `COc1ccccc1NC(=O)CC(C)=O`, the result was inactive. Turning to `NC(=O)c1c(Cl)cccc1Cl`, the result was inactive. In the case of `COC(=O)c1ccc(C(=O)OC)cc1`, the outcome was inactive. Take `O=C(O)C(F)(F)C(F)(F)C(F)(F)C(F)(F)C(F)(F)C(F)(F)C(F)(F)C(F)F`: the result was inactive.

With `CC(=O)OCC=C(C)CCC=C(C)CCC=C(C)C`, the outcome was inactive. Still for that read-out and setting: next, `CC(=O)CCC=C(C)CCC=C(C)C`: “inactive”. In the case of `OCCN1CCOCC1`, the result was inactive. For `CC1=CC(C)C(C=O)C(C)C1` (stereo not given) (tested in a mixture with another compound), the outcome was inactive. As to `C=CC(=O)OCC(CO)(COC(=O)C=C)COC(=O)C=C`, the AC50 is 0.118 µM (active). `O=C1OC2(c3ccc(O)cc3Oc3cc(O)ccc32)c2ccccc21`: the result was inactive. On the same count and under the same terms, next, `CCOC(=O)CCCCCCCCC(=O)OCC`: “inactive”. For `CC1(C)[C@H](C=C(Cl)Cl)[C@H]1C(=O)OCc1cccc(Oc2ccccc2)c1`, the result was inactive. Turning to `O=C(c1ccc(OCCN2CCCCC2)cc1)c1c(-c2ccc(O)cc2)sc2cc(O)ccc12`, the AC50 was 20 µM (active). As to `CCCCCCCCCC(=O)OCC`, the result was inactive.
